From PubChem BioAssay (Tox21)
Records with an inconclusive call do not appear. Calls of active or inactive are those of the source. Unless noted, the call rests on the fitted dose curve; in most records, active means well fitted curve in the direction sought with a large enough effect in the repeat runs; inconclusive means weak or mixed curves; inactive means no such curve, though single readings can be large; an effect the other way counts as inactive or inconclusive.

Legend:
[1] = qHTS assay to identify small molecule agonists of the hypoxia (HIF-1) signaling pathway (AID 1224846; active means well fitted activation curve with a large enough effect in the signal ratio in the repeat runs, not every such curve was filed as active; the % refers to the signal ratio)
Outline: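 Steps: seed ME-180 HRE-bla cells (2,000/well, 0.5% dialyzed FBS); incubate 5 hrs at 37C; pin-transfer compounds or DMSO; incubate 17 hrs; add LiveBLAzer B/G substrate CCF4-AM; measure reporter activation by FRET.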

[2] = qHTS assay to identify small molecule antagonists of the estrogen related receptor (ERR) signaling pathway from Tox21 library (AID 1224848); further: nearly all actives have a fitted effect of over 50% in size
Outline: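 Screening used an ERR reporter line supplied by NTP, exposed for 18 h at 37 C to library compounds delivered in DMSO. Signal was luciferase luminescence developed with ONE-Glo at room temperature for 30 min.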

[3] = qHTS assay to identify small molecule agonists of the estrogen related receptor (ERR) signaling pathway from Tox21 library (AID 1224849; calls by dose curve; further: nearly all actives have a fitted effect of over 15% in size); settings: ERR reporter cell line, ONE-Glo luciferase, 18 h; at 92.4 µM (top of the series) unless noted
Outline: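 Agonist signal is luciferase luminescence from an ERR reporter cell line treated 18 h at 37 C with DMSO-dissolved compounds, read 30 min after ONE-Glo addition at room temperature.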

[4] = qHTS RealTime-Glo MT Cell Viability Assay in HepG2 cells - 24 hour (AID 1224867); further: nearly all actives have a fitted effect of over 50% in size
Outline: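 Tox21 10K library screened in qHTS format on HepG2 cells carrying RealTime-Glo reagents. Compounds were added after a 5 h preincubation, and the luminescent signal from continuous culture was measured repeatedly during 40 h treatment.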

[5] = qHTS RealTime-Glo MT Cell Viability Assay in HEK293 cells - 32 hour (AID 1224868); further: top concentration of the series differs between compounds; nearly all actives have a fitted effect of over 50% in size
Outline: (§1)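 Luminescence generated by NanoLuc from substrate produced by living HEK293 cells served as the viability signal. Each value reflects the reading at its stated time point during continuous 40 h compound exposure at 37 C.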

[6] = A CellTox Green Cytotoxicity Assay to monitor cytotoxicity in HEK293 cells - 0 hour (AID 1224869); further: nearly all actives have a fitted effect of over 50% in size
Outline: (§2)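 Cytotoxicity was tracked continuously in HEK293 cells by a DNA-binding dye excluded from viable cells. Compounds were transferred in DMSO 5 h after seeding; fluorescence was recorded at intervals up to 40 h.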

[7] = qHTS RealTime-Glo MT Cell Viability Assay in HepG2 cells - 40 hour (AID 1224870); further: nearly all actives have a fitted effect of over 50% in size
Outline: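 HepG2 cells mixed with RealTime-Glo MT reagents (NanoLuc plus cell-permeant prosubstrate) were seeded at 600 cells/well, incubated 5 h at 37 C/5% CO2, then pinned with compounds in DMSO; nonlytic luminescence tracked viability during 40 h treatment.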

[8] = qHTS RealTime-Glo MT Cell Viability Assay in HEK293 cells - 16 hour (AID 1224872)
Outline: as §1

[9] = qHTS assay to identify small molecule agonists of H2AX - cell viability counter screen (AID 1224847; calls by dose curve; further: top concentration of the series differs between compounds; nearly all actives have a fitted effect of over 30% in size)
Outline: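 We seed wild-type CHO-K1 cells overnight, treat them for 3 hr at 37C with compounds in 15-concentration series, and quantify remaining viability by CellTiter-Glo luminescence.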

[10] = A CellTox Green Cytotoxicity Assay to monitor cytotoxicity in HEK293 cells - 40 hour (AID 1224871); further: nearly all actives have a fitted effect of over 45% in size
Outline: as §2
On the % scale 0 is the no-effect control and ±100 the full control effect.

CCCC(=O)C(C)=O
inactive: outcome [1] | Potency [2] | activity change, positive = activation [3] 7.37% | outcome [4] | Potency [5] | outcome [6] | outcome [7] | Potency [8]

CC(C)C(=O)OCc1cccc(OC(=O)[C@@H]2N3C(=O)[C@@H](NC(=O)Cc4ccccc4)[C@H]3SC2(C)C)c1
inactive: outcome [1] | Potency [9] | Potency [5] | outcome [6] | outcome [7] | Potency [10] | Potency [8]

Cc1cccc(OCC(O)CNC(C)(C)C)c1C (centres undefined)
inactive: outcome [1] | Potency [9] | Potency [5] | outcome [6] | outcome [7] | Potency [10] | Potency [8]

CN(C)C(=O)CNC(=O)Cc1ccccc1
inactive: outcome [1] | Potency [9] | Potency [5] | outcome [6] | outcome [7] | Potency [10] | Potency [8]

O=C(NCCc1c[nH]c2ccccc12)c1cccnc1
inactive: outcome [1] | Potency [9] | outcome [4] | outcome [6] | outcome [7] | Potency [10] | Potency [8]

CC(C)(C)c1cc(CCC(=O)NN)cc(C(C)(C)C)c1O
inactive: outcome [1] | Potency [2] | activity change, positive = activation [3] -9% | outcome [4] | Potency [5] | outcome [6] | outcome [7] | Potency [10] | Potency [8]

C[C@@H]1O[C@@H](O[C@@H]2[C@@H](O)[C@H](OCCc3ccc(O)c(O)c3)O[C@H](CO[C@@H]3O[C@H](CO)[C@@H](O)[C@H](O)[C@H]3O)[C@H]2OC(=O)/C=C/c2ccc(O)c(O)c2)[C@H](O)[C@H](O)[C@H]1O
inactive: outcome [1] | Potency [9] | outcome [4] | outcome [6] | outcome [7] | Potency [10] | Potency [8]

O=C(OCC1(COC(=O)c2cccnc2)CCCC(COC(=O)c2cccnc2)(COC(=O)c2cccnc2)C1O)c1cccnc1
inactive: outcome [1] | Potency [9] | outcome [4] | outcome [6] | outcome [7] | Potency [8]

CCCCNC1CC(C)(C)NC(C)(C)C1
inactive: outcome [1] | Potency [2] | activity change, positive = activation [3] 8.08% | outcome [4] | Potency [5] | outcome [6] | outcome [7] | Potency [10] | Potency [8]

CC(=O)OC(C)OC(=O)C(C)c1ccc(-c2ccccc2)c(F)c1 (centres undefined)
inactive: outcome [1] | Potency [9] | Potency [5] | outcome [6] | outcome [7] | Potency [10] | Potency [8]

COc1ccc(C2CNC(=O)C2)cc1OC1CCCC1 (centres undefined)
inactive: Potency [9] | Potency [2] | activity change, positive = activation [3] -4.57% [at 42.5 µM] | outcome [4] | Potency [5] | outcome [6] | outcome [7] | Potency [10] | Potency [8]

Cc1cc2cc3c(C)cc(=O)oc3c(C)c2o1
inactive: Potency [9] | Potency [2] | activity change, positive = activation [3] 7.29% [at 42.5 µM] | Potency [5] | outcome [6] | outcome [7] | Potency [10] | Potency [8]

CCN1CCc2nc(N)oc2CC1
inactive: Potency [9] | outcome [4] | Potency [5] | outcome [6] | outcome [7] | Potency [10] | Potency [8]

Nc1nnc(-c2cccc(Cl)c2Cl)c(N)n1
inactive: Potency [9] | outcome [6] | Potency [10]

Cc1ccsc1/C=C/C1=NCCCN1C
inactive: Potency [9] | Potency [2] | activity change, positive = activation [3] -1.39% [at 42.5 µM] | outcome [4] | outcome [7] | Potency [8]

NCCS
inactive: Potency [9] | Potency [2] | activity change, positive = activation [3] -2.88% [at 42.5 µM] | outcome [4] | Potency [5] | outcome [6] | outcome [7] | Potency [10] | Potency [8]

FC(F)(F)c1ccccc1-n1ccnc1
inactive: Potency [9] | Potency [5] | outcome [7] | Potency [8]

O=C(NCC(O)CO)c1c(I)c(C(=O)NCC(O)CO)c(I)c(N(CCO)C(=O)CO)c1I (centres undefined)
inactive: Potency [9] | Potency [2] | activity change, positive = activation [3] 5.02% [at 42.5 µM] | outcome [6] | outcome [7] | Potency [10] | Potency [8]

CCCCCCN
inactive: Potency [9] | outcome [4] | Potency [5] | outcome [6] | outcome [7] | Potency [10] | Potency [8]

CN1C(C)(C)CCCC1(C)C
inactive: Potency [9] | outcome [4] | Potency [5] | outcome [6] | outcome [7] | Potency [10] | Potency [8]

C[C@@H](O)[C@H]1C(=O)N2C(C(=O)O)=C(SCCN=CN)C[C@H]12
inactive: Potency [9] | Potency [2] | activity change, positive = activation [3] 5.47% [at 42.5 µM] | outcome [4] | Potency [5] | outcome [6] | outcome [7] | Potency [10] | Potency [8]

Nc1ccc(S(=O)(=O)Nc2ccc(Cl)nn2)cc1
inactive: Potency [9] | Potency [2] | activity change, positive = activation [3] 4.62% [at 42.5 µM] | outcome [4] | outcome [6] | outcome [7] | Potency [8]

O=C1c2ccccc2C(=O)C1c1ccccc1
inactive: Potency [9] | outcome [4] | Potency [5] | outcome [6] | outcome [7] | Potency [10] | Potency [8]
